Inconclusive results are not listed. Where a call stands in place of a potency, no number is given. Active and inactive are the calls of the source. Calls follow the shape of the dose curve; as a rule, active = well fitted inhibition curve with a large enough effect; inconclusive = small, poorly fitted or top-dose-only effect; inactive = flat fitted curve, though single readings scatter.
These molecules were tested against Luciferin 4-monooxygenase (Photinus pyralis) (UniProt P08659) (assay: Biochemical firefly luciferase enzyme assay for NPC (AID 624030; also: nearly all actives have a fitted effect of over 70% in size)). Settings: purified P. pyralis luciferase, luminescence, 5 min; series mostly up to 58.6 µM.
Luciferin 4-monooxygenase (Photinus pyralis), sequence (P08659 whole entry, looked up): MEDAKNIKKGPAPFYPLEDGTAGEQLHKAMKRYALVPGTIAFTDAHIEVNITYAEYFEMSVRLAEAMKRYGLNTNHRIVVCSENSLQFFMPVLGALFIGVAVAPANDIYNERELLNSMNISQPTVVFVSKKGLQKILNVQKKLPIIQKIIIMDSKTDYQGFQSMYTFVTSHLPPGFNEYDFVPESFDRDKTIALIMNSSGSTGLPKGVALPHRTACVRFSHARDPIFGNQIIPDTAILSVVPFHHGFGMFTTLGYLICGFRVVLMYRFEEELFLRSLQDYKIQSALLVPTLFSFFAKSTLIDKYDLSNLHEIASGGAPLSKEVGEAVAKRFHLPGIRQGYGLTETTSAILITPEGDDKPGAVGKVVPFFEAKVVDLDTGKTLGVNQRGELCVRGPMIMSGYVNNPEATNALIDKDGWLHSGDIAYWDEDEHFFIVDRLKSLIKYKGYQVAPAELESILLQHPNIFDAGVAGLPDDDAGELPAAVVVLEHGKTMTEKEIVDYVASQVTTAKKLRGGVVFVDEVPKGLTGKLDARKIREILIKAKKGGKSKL
Outline: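 Counter-screen for direct inhibition of the luciferase enzyme by approved-drug library compounds, run at 10 nM enzyme in 50 mM Tris acetate (final). Luminescence was read within 5 min of enzyme-buffer addition and normalized to PTC124 versus DMSO (0%).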
`O=C(O)Cc1ccc(OCCNC[C@H](O)c2ccccc2)cc1` was tested, and the Potency was “inactive”.
For `O=C(OCC1(COC(=O)c2cccnc2)CCCC(COC(=O)c2cccnc2)(COC(=O)c2cccnc2)C1O)c1cccnc1`, the Potency was “inactive”.
For `CC(C(O)c1ccccc1)N(C)CCOC(c1ccccc1)c1ccccc1` (stereo not given), the Potency was “inactive”.
`CN(CC1(C)CCCO1)S(=O)(=O)c1ccc(Cl)c(S(N)(=O)=O)c1` (stereo not given) was tested, and the Potency was “inactive”.
For `CCC1(c2cnc[nH]2)Cc2ccccc2C1`, the Potency was “inactive”.
For `O=C(OCC(COC(=O)c1cccnc1)(COC(=O)c1cccnc1)COC(=O)c1cccnc1)c1cccnc1`, the Potency was “inactive”.
In the case of `CCOC(=O)OCC/C(SC(=O)OCC)=C(\C)N(C=O)Cc1cnc(C)nc1N`, the Potency was “inactive”.
For `O=C1NCCN1CCN1CCC(c2cn(-c3ccc(F)cc3)c3ccc(Cl)cc23)CC1`, the Potency was “inactive”.
For `O=C(O)c1[nH]n(-c2ccc(S(=O)(=O)O)cc2)c(=O)c1N=Nc1ccc(S(=O)(=O)O)cc1`, the Potency was “inactive”.
In the case of `NCC(=O)O`, the Potency was “inactive”.
For `CC1CN(c2cc3c(cc2F)c(=O)c(C(=O)O)cn3-c2ccc(F)cc2F)CCN1` (stereo not given), the Potency was “inactive”.
In the case of `C[C@H]1NCc2cc(-c3ccc4c(=O)c(C(=O)O)cn(C5CC5)c4c3OC(F)F)ccc21`, the Potency was “inactive”.
In the case of `CC(C)(C)c1nnc(NS(=O)(=O)c2ccccc2)s1`, the Potency was “inactive”.
`CCOC(=O)[C@H](CCc1ccccc1)N[C@@H](C)C(=O)N(CC(=O)O)C1Cc2ccccc2C1` was tested, and the Potency was “inactive”.
With `COc1cc(NS(=O)(=O)c2ccc(N)cc2)nc(C)n1` the Potency was “inactive”.
With `CCOC(=O)NNc1nncc2ccccc12` the Potency was “inactive”.
`COC(=O)C1=C(C)NC(COC(N)=O)=C(C(=O)OC(C)C)C1c1cccc(Cl)c1Cl` (stereo not given) was tested, and the Potency was “inactive”.
`CC(C(=O)O)c1ccc(/C=C2\CCCCC2=O)cc1` (stereo not given) was tested, and the Potency was 16.1 µM (active).
In the case of `CCCCCCCCCCCCCCCCCCNC(=O)OC1CCN(C(=O)OC[C@H](COC(=O)N(Cc2cccc[n+]2CC)C(=O)c2ccccc2OC)OC)CC1`, the Potency was “inactive”.
In the case of `O=C(CCCCCCCCC#CI)Oc1ccccc1`, the Potency was “inactive”.
With `CC(=O)Oc1ccc(C2(c3ccc(OC(C)=O)cc3)Oc3ccccc3NC2=O)cc1` the Potency was “inactive”.
`C[C@H](CN1CCCC1)C(=O)c1ccc(C(F)(F)F)cc1` was tested, and the Potency was “inactive”.
For `CCOC(=O)c1ccc(OCCN2C[C@H](O)[C@@H](O)[C@H](O)[C@H]2CO)cc1`, the Potency was “inactive”.
`O=[N+]([O-])c1nccn1CO[C@@H](CO)[C@H](O)CO` was tested, and the Potency was “inactive”.
For `N#C/C(=C1/SC[C@@H](c2ccc(Cl)cc2Cl)S1)n1ccnc1`, the Potency was “inactive”.
`N=C(N)c1ccc(OCCCOc2ccc(C(=N)N)cc2)cc1` was tested, and the Potency was “inactive”.
With `Cc1cc(O)c2c(O)c3c(O)cccc3cc2c1` the Potency was “inactive”.
In the case of `CC(=O)OCC[N+](C)(C)C`, the Potency was “inactive”.
In the case of `CN(C)C(=O)CNC(=O)Cc1ccccc1`, the Potency was “inactive”.
With `OCCc1ccccc1` the Potency was “inactive”.
For `CCCc1c2oc(C(=O)O)cc(=O)c2cc2c(=O)cc(C(=O)O)n(CC)c12`, the Potency was “inactive”.
With `C[C@]12CCC(=O)C=C1CC[C@@H]1[C@@H]2[C@@H](O)C[C@@]2(C)[C@H]1CC[C@]2(O)C(=O)COC(=O)CCC(=O)O` the Potency was “inactive”.
For `C[N+]1(CC2COC(c3ccccc3)(c3ccccc3)O2)CCCCC1` (stereo not given), the Potency was “inactive”.
`C[C@@H](C1=C(CCN(C)C)Cc2ccccc21)c1ccccn1` was tested, and the Potency was “inactive”.
`COc1ccccc1OCC1CNC(=O)O1` (stereo not given) was tested, and the Potency was “inactive”.
In the case of `Cc1cccc(N(C)C(=S)Oc2ccc3c(c2)CCC3)c1`, the Potency was “inactive”.
With `CN1CCC(=C2c3ccccc3CCc3cccnc32)CC1` the Potency was “inactive”.
For `CCNC(=O)NCCCOc1cccc(CN2CCCCC2)c1`, the Potency was “inactive”.
For `O=C(O)CCC(=O)OC[C@@H](NC(=O)C(Cl)Cl)[C@H](O)c1ccc([N+](=O)[O-])cc1`, the Potency was “inactive”.
In the case of `CCOC(=O)c1ccc(NC(=O)CN2CCCCC2)cc1`, the Potency was “inactive”.
Potency is read from the fitted curve at half-maximal effect.
